This passage reports morphology score and SARS-CoV-2 infection rate results from the supplement of paper PMC13380429.

Assay [1] relates to Vero E6 infected with SARS-CoV-2. The experiment in a line: morphology score (similarity to uninfected cells); higher = more like uninfected cells. The following applies: 24 h.
The test system is the same in assay [2]. As to the kind of experiment: SARS-CoV-2 infection rate relative to infected DMSO; higher = more infection, active = 60 or less. The settings on record: 24 h.

Regarding `CC(C)(C)c1nc(-c2cccc(NS(=O)(=O)c3c(F)cccc3F)c2F)c(-c2ccnc(N)n2)s1` [dabrafenib] (10 µM), in assay [1], the morphology score came to 0.245. Besides, the SARS-CoV-2 infection rate in assay [2] is 114% (inactive).
Taken in the same sequence, the figures for `CCCCNc1ccc(C(=O)OCCN(C)C)cc1` [tetracaine] (10 µM) were -0.144 and 116% (inactive).
The compound `CN(CC(=O)O)C(=N)N` [creatine] (10 µM) returned a morphology score in assay [1] of 0.0148. Moreover, the SARS-CoV-2 infection rate in assay [2] is 113% (inactive).
In the same order, the values of `C[C@@H](Nc1cc(F)cc(F)c1)c1cc(C(=O)N(C)C)cc2c(=O)cc(N3CCOCC3)oc12` (10 µM) are -0.225 and 122% (inactive).
In the same order, the values of `C#C[C@]1(O)CC[C@H]2[C@@H]3CCc4cc(OC)ccc4[C@H]3CC[C@@]21C` [mestranol] (10 µM) are -0.00302 and 110% (inactive).
`O=C1Cc2c([nH]c3ccc(Br)cc23)-c2ccccc2N1` [kenpaullone] (10 µM) showed a morphology score in assay [1] of 0.533. In addition, the SARS-CoV-2 infection rate in assay [2] was 69.5% (inactive).
With `CC1=C(CCC(=O)O)c2cc3[nH]c(cc4nc(cc5[nH]c(cc1n2)c(C)c5C(C)O)C(C)=C4C(C)O)c(C)c3CCC(=O)O` (stereo not given) [hematoporphyrin] (10 µM), the morphology score in assay [1] is -0.184. In addition, the SARS-CoV-2 infection rate in assay [2] is 116% (inactive).
Taken in the same sequence, the figures for `O=C1CN(/N=C/c2ccc([N+](=O)[O-])o2)C(=O)N1` [nitrofurantoin] (10 µM) were 0.168 and 112% (inactive).
In the same order, the values of `O=C[C@H](F)[C@@H](O)[C@@H](O)[C@H](O)CO` [2-fluoro-2-deoxy-D-galactose] (10 µM) are 0.127 and 116% (inactive).
In turn, `Cc1ccc(=O)n(-c2ccccc2)c1` [pirfenidone] (10 µM) came in with a morphology score in assay [1] of 0.289. Also, the SARS-CoV-2 infection rate in assay [2] was 83% (inactive).
